Measurements published in ChEMBL document CHEMBL4513216, “Probing the Open Global Health Chemical Diversity Library for Multistage-Active Starting Points for Next-Generation Antimalarials” (ACS Infect Dis, 2020).
Among all 69,000 compounds or so, about 8,600 (12%) showed an effect of 50% or more. The list comes from a sample in which strong results are over-represented; it also holds similar structures and randomly drawn compounds.

These compounds were tested on Plasmodium berghei (assay: Screen against P. berghei liver stage (PbLuc), transformed with Luciferase, at 10uM). Conditions: tested at 10 uM.
Type: functional, HepG2
For `O=C(CCc1cc2n(n1)CCNC2)NCCS(=O)(=O)N1CCCC1`, the INHIBITION was -18.1%.
For `CCC(=O)NC1CCCN(Cc2ccc(NC(C)=O)cc2)C1` (configuration not stated), the INHIBITION was 27.6%.
With `Cc1ccc(N2CCCC3(COCCN(c4ncccn4)C3)C2)nn1` (configuration not stated) the INHIBITION was -37.9%.
For `Cc1cnn(CCNCC(=O)NCC2(c3ccccc3)CC2)c1`, the INHIBITION was 17.5%.
For `c1nc2c(c(NC3CCC3)n1)CCNCC2`, the INHIBITION was 17.2%.
In the case of `COc1nc2c(cc1C(=O)NC(C)Cc1cc(C)n[nH]1)CCC2` (configuration not stated), the INHIBITION is reported as -37.9%.
Work on `CS(=O)(=O)N1C[C@@H]2COC[C@]2(C(=O)NCCc2cccs2)C1` yielded an INHIBITION of 24.9%.
Work on `CCC(=O)Nc1cccc(OCC(=O)N[C@@H]2C[C@@H]3CC[C@H]2C3)c1` yielded an INHIBITION of -23.4%.
For `Cc1cnc(N2C(=O)CSC2c2ccc(N(C)C)cc2)s1` (configuration not stated), the INHIBITION was 39.9%.
For `Cc1nc(C2CCN(C(=O)c3ccnn3C)CC2)c2sccn12`, the INHIBITION was 15.9%.
For `CCN(CC)CC(=O)N(C)C(c1cccc(F)c1)c1ccccn1` (configuration not stated), the INHIBITION was -4.16%.
In the case of `COc1ccc(CC2CN(C(=O)c3coc(C)n3)CCO2)cc1` (configuration not stated), the INHIBITION is reported as 9.05%.
`Cn1cc(C2=CCN(CCCOc3ccc(C(N)=O)cc3)CC2)cn1` was tested, and the INHIBITION was 53.9%.
`CCCn1nc(C)c(C(=O)N[C@@H]2CC[C@@H](N3CCCC3)[C@@H]2O)c1C` gave an INHIBITION of 1.65%.
In the case of `NC(=O)NC(=O)CCSCc1coc(-c2ccc(F)cc2)n1`, the INHIBITION is reported as 67.8%.
`COc1ncccc1CN1CCC2(CC1)CN(c1ccccn1)CCO2` was tested, and the INHIBITION was 41.8%.
`O=C(CN1CCCC(Cn2cncn2)C1)NCc1ccccc1F` (configuration not stated) gave an INHIBITION of 19.4%.
Compound `CCN(Cc1nc2c(cnn2C)c(=O)[nH]1)c1cc(C)cc(C)c1` has an INHIBITION of 64.7%.
`CCc1nccn1C1CCCN(C(=O)CCCc2ccccn2)C1` (configuration not stated) was tested, and the INHIBITION was -6.14%.
In the case of `CCc1cnc(N2CCc3ncnc(N4CCN(C)CC4)c3CC2)nc1`, the INHIBITION is reported as 36.2%.
In the case of `N#Cc1ccc(OC2CCN(C(=O)c3ccc(Br)o3)CC2)nc1`, the INHIBITION is reported as -0.532%.
`O=C(c1ccsc1)N1CC[C@@H](N2CCOCC2)[C@@H]1Cc1ccccc1` was tested, and the INHIBITION was -2.72%.
Work on `CCc1nc(CN2CCCN(C(=O)c3cccn3C)CC2)cs1` yielded an INHIBITION of -69.6%.
Work on `CC(Cn1cccn1)NCc1nc(-c2ccccn2)no1` (configuration not stated) yielded an INHIBITION of -62.7%.
`Cc1cc2c(=O)n3c(nc2s1)CCN(C(=O)c1ccnn1C)CC3` showed an INHIBITION of -16.5%.
`Cc1cc(N2CCN(Cc3ccsc3)C(CCO)C2)nc(N)n1` (configuration not stated) showed an INHIBITION of 50.5%.
Work on `COc1ccc2c(c1)C1(CCN(Cc3ccncc3)CC1)N(C)CC2` yielded an INHIBITION of -9.67%.
Work on `O=C(c1ccoc1)N1CC[C@@H]2O[C@@H](COCC3CCOCC3)CC[C@@H]21` yielded an INHIBITION of 38.1%.
`CC(=O)Nc1cccc(-c2ccccc2CCN)c1` gave an INHIBITION of 71.3%.
`CCC(CO)n1cnc2scc(C)c2c1=O` (configuration not stated) showed an INHIBITION of 1.19%.
`Cc1ccc(-c2ccc(C(=O)NCCS(N)(=O)=O)c(F)c2)cc1` gave an INHIBITION of 55.4%.
Work on `FC(F)(F)C1CCc2nnc(CNCc3ccsc3)n2C1` (configuration not stated) yielded an INHIBITION of 37%.
For `Cn1ccnc1CN1CCC2(CC1)CN(c1ccccc1)C(=O)CO2`, the INHIBITION was -4.88%.
`CCOCn1cc(NC(=O)C2CCN(S(C)(=O)=O)CC2)cn1` gave an INHIBITION of 38.2%.
With `CC(C)NC(=O)CNC(=O)c1csc(Cc2ccccc2F)n1` the INHIBITION was -20.6%.
`CCn1nc(C)c(CN(CCOC)Cc2ccccn2)c1C` gave an INHIBITION of 4.12%.
In the case of `Cn1ccnc1CN1CCC2(CCC(=O)N2CCN2CCCC2)CC1`, the INHIBITION is reported as 35.2%.
In the case of `Cc1n[nH]c(C)c1-c1nccnc1CC1CCN(S(C)(=O)=O)C1` (configuration not stated), the INHIBITION is reported as -3.31%.
Work on `CCc1nc2c(N3CCC4(CC3)CC(=O)N(CC)C4)ncnc2o1` yielded an INHIBITION of 26.8%.
For `Cc1cc(N2CCCN3CCC[C@H]3C2)n2nc(C)c(C)c2n1`, the INHIBITION was 48.1%.
`COc1ccc2c(c1)OCC(CNC(=O)c1cc[nH]c1C)C2` (configuration not stated) was tested, and the INHIBITION was -3.83%.
In the case of `CCC1CN(C(=O)Cc2coc(-c3ccccc3)n2)CCO1` (configuration not stated), the INHIBITION is reported as 7.4%.
With `Cc1c[nH]nc1C1CCCN(c2cnccn2)C1` (configuration not stated) the INHIBITION was 4.73%.
In the case of `O=C(CN1CCOC(CNc2cccnn2)C1)NCc1ccccn1` (configuration not stated), the INHIBITION is reported as 23.5%.
`O=C(Cn1cccn1)N1CCC(Oc2ccc(C(F)(F)F)cn2)CC1` showed an INHIBITION of 40%.
`CCn1nc(C)c(NC(=O)c2cc(NC(=O)C3CC3)n(C)n2)c1C` showed an INHIBITION of 29.7%.
In the case of `CC1(NC(=O)Cc2cccs2)CCS(=O)(=O)C1` (configuration not stated), the INHIBITION is reported as 43.1%.
Work on `CCc1cccc(N2CCC(NC(=O)c3ccc(=O)[nH]n3)CC2)c1` yielded an INHIBITION of 21.9%.
Work on `Cc1nc(CO[C@@H]2CN(Cc3ccc(F)cc3)[C@@H]3COC[C@@H]32)cs1` yielded an INHIBITION of 23.6%.
With `Cc1cnc(CN(C)Cc2cc3c(cc2OC(F)F)OCO3)o1` the INHIBITION was 60%.
`COc1ccc(COCC(=O)N2CCC(c3nncn3C)CC2)cc1` was tested, and the INHIBITION was 39.2%.
For `COCCN(Cc1ccccn1)C(=O)CC1OCCc2ccsc21` (configuration not stated), the INHIBITION was 58.2%.
Compound `NC(=O)c1cc2c(nc1-c1ccoc1)CCC2` has an INHIBITION of 30.3%.
`CC(NC(=O)C1CCN(C(C)C)CC1)c1nncn1C1CCCC1` (configuration not stated) was tested, and the INHIBITION was 17.8%.
`Cc1csc(NC(=O)NCCCN2CCC(C(N)=O)CC2)n1` gave an INHIBITION of -21.1%.
In the case of `CC1CCCCN1C(=O)c1coc(COc2cccc3cnccc23)n1` (configuration not stated), the INHIBITION is reported as 68.4%.
`N#Cc1ccc(CNCCc2cc(F)cc3c2OCOC3)cc1` showed an INHIBITION of 28.8%.
Work on `CN(C)C(=O)[C@H]1C[C@H]2OCC[C@H]2N(CCOc2ccc(Cl)cc2)C1` yielded an INHIBITION of 1.48%.
Work on `Cc1ccccc1C1CCCN1C(=O)CN1CC2(CCNCC2)OC1=O` (configuration not stated) yielded an INHIBITION of 50.1%.
For `O=S(=O)(c1ccc(Cl)s1)N1CCCC(c2ncc[nH]2)C1` (configuration not stated), the INHIBITION was 50.4%.
Work on `c1cc(CNCC2Cn3nncc3CO2)co1` (configuration not stated) yielded an INHIBITION of -21.7%.
Work on `CC(=O)c1ccccc1-c1cc(C(=O)O)cc(S(=O)(=O)NC(C)C)c1` yielded an INHIBITION of -9.2%.
